# Compound activity from PubChem BioAssay.
# In the library only some 4.1% were active in any assay of this set; here they are far more common.
# ssDAF-12 act: S. stercoralis DAF-12 activation, primary screen. HEK293 ssDAF-12/GRIP1 lit1-tk-luc reporter, luminescence; % of 3 µM dafachronic acid response. activation, % at 6.8 µM. actives 1% (n = 370,000). AID 652126;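 active = activation above the mean over all tested compounds plus 3 SD, cut at about 0.9% in these data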;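 also: 0% = DMSO-only wells and 100% = 3 µM delta7-dafachronic acid wells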
# DAX1 inh-1: DAX1 (NR0B1) inhibition, primary screen. actives 1.1% (n = 370,000). inhibition, % at 6.8 µM. HEK293T StAR-luciferase reporter, SF-1/DAX-1 repression relief;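 active = inhibition above the mean over all tested compounds plus 3 SD, cut at about 3.6% in these data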;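 also: 0% = DAX-1 cells with DMSO and 100% = cells lacking DAX-1 with DMSO; higher inhibition means more luminescence from relief of DAX-1 repression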
# hgDAF-12 ag: activates the H. glycines DAF-12 receptor ligand-binding domain; activation, % at 6.8 µM; actives 1.8% (n = 370,000); HEK293 GAL4-hgDAF12 UAS-luciferase reporter, agonist luminescence; normalized to butyrate control;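 active = activation above a cutoff set at the mean of all screened compounds plus 3 SD, cut at about 10% in these data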;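 also: 0% = DMSO wells and 100% = sodium butyrate wells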
# hcDAF12 agonist: activates DAF-12 receptor from parasite H. contortus; actives 1.4% (n = 370,000); activation, % at 6.8 µM; HEK293 hcDAF-12 lit1-tk-luc reporter, luminescence; 0% DMSO, 100% Δ7-dafachronic acid; AID 652067;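 active = activation above the mean of all tested compounds plus 3 SD, cut at about 5.5% in these data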;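 also: 100% = response to 3 µM Δ7-dafachronic acid high control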
# DAX1 inh-2: inhibitors of human orphan nuclear receptor DAX1 (NR0B1); inhibition, % at 6.75 µM; AID 504766; actives 0.99% (n = 340,000); HEK293 Gal4-DAX1 luciferase reporter, luminescence;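 active = inhibition above the mean over all tested compounds plus 3 SD, cut at about 4.2% in these data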;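 also: 0% = DAX1-transfected cells with DMSO and 100% = empty-vector control cells with DMSO; inhibition shows as a rise in luminescence from relieved DAX1 repression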
# Target sequence (P51843 207-470 limits assumed): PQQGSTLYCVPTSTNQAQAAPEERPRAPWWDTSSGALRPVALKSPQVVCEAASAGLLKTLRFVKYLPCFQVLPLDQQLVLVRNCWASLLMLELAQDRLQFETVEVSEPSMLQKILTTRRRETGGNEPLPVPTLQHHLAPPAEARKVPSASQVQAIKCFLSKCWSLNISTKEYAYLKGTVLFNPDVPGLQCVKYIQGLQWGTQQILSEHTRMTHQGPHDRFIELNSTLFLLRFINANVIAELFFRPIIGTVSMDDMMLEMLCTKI
# * marks the source's active call; other numbers are inactive results; x = no result given.
SMILES,ssDAF-12 act,DAX1 inh-1,hgDAF-12 ag,hcDAF12 agonist,DAX1 inh-2
O=C(Nc1ccc(NC(=O)C2CC2)nc1)c1ccco1,0,1,4,-1,1
CCC(C)(C)C(=O)N1CCc2cc(S(=O)(=O)N(C)Cc3ccco3)ccc21,-2,0,6,1,x
COC(C(=O)NNC(=O)Cc1ccc(Cl)cc1)c1ccccc1 (centres undefined),-1,0,-1,-1,4.3*
C=CCNCC(=O)N1N=C(c2ccc3ccccc3c2)CC1c1ccc(OC)cc1 (centres undefined),-1,0,1,-2,-1
O=C(NC(=S)NC1CCC(O)CC1)c1ccco1 (centres undefined),-1,4.1*,4,-1,0
Cc1cccc(N=NC(=S)NNc2cccc(C)c2)c1,0,3.7*,9,6.1*,2
NC(=O)c1ccc(Oc2ccc(C(N)=O)cc2)cc1,-1,0,-1,-2,5.2*
CCOc1ccc(NC(=O)C(=S)NC2CCCCC2)cc1,-1,1,3,2,-1
COc1ccc(/C=C/C(=O)NC(=S)N2CCN(c3ccccc3OC)CC2)cc1,-1,1,0,2,5.5*
CCOc1cc(/C=N/NC(=O)c2ccc(NC(=O)C3CC3)cc2)ccc1O,-1,-2,-2,3,0
O=C(c1ccccc1)C1CCN(c2ncnc3sccc23)CC1,-3,x,-8,-6,x
CCCNc1c(N)n(-c2ccccc2)c(=O)[nH]c1=O,-2,1,0,-1,6.1*
Fc1ccccc1Cn1ccc2ccc(-c3ccc4ccn(Cc5ccccc5)c4c3)cc21,-1,2,2,0,x
CC(C)C[C@@H](CN1CCCC1CN1C(=S)NC[C@@H]1Cc1ccccc1)N1C[C@H](Cc2ccc(O)cc2)N(CCc2ccccc2)C1=S (some centres undefined),-1,2,-2,-1,x
CCOC(=O)C(c1nc2ccccc2[nH]1)n1c(-c2ccccn2)nc2ccccc21 (centres undefined),0,2,8,6.5*,x
Fc1ccc(COc2ccc(C(=S)N3CCCC3)cc2)cc1,0,2,6,1,4.3*
C=CCNc1nc2cc(-c3ccccc3OC)sc2c(=O)n1C,0,0,11*,2,x
O=C(CC(=O)c1ccccc1O)c1ccc(F)cc1,0,2,11*,2,0
Cc1ccc(N(C)S(=O)(=O)c2cccc(C(=O)Nc3nc4ccccc4[nH]3)c2)cc1,-2,-1,-3,-3,0
CCCCCCCCN1C(=O)[C@@H](CC(=O)N2CCN(C(=O)c3ccco3)CC2)C[C@@]2(C(=O)OC)C1=C[C@H](COCc1ccccc1)O[C@@H]2C,-1,1,2,-2,x
COc1cccc(N2CCN(C(=O)c3ccc(CS(=O)c4ccccc4C)o3)CC2)c1 (centres undefined),-1,1,-3,-3,-3
CCOc1ccccc1NC(=O)COC(=O)c1cc[n+]([O-])cc1,0,0,-2,-1,5.4*
Cc1cccc(NC(=O)c2onc3c2CCCC3)c1C,0,2,11*,2,2
Cc1nc(NC(=O)CSc2nnnn2C)sc1C,-1,1,8,0,1
Cc1ccc(NC(=O)C2COc3ccccc3O2)cc1C (centres undefined),x,x,x,x,4.9*
SMILES,ssDAF-12 act,DAX1 inh-1,hgDAF-12 ag,hcDAF12 agonist,DAX1 inh-2
O=C(NNC(=S)Nc1ccc(Br)cc1)c1ccccc1Br,0,0,6,2,0
COc1ccc(N/N=C(\C#N)C(=N)N2CCOCC2)cc1,-1,3,8,0,5.3*
O=C1NN(c2ccccc2)C(=O)/C1=C\c1coc2ccc(O)cc2c1=O,0,0,10,3,1
Cc1ccc(C)c(Nc2nc(N)c3ccccc3n2)c1,0,2,12*,4,4.5*
C[C@@H](C(=O)N=c1sc2ccccc2n1C)N1C(=O)C2CC=CCC2C1=O (some centres undefined),1.0*,0,-1,1,-1
C=CCN1[C@@H](Cc2ccccc2)COc2cc(F)ccc2S1(=O)=O,-2,-2,2,-2,x
O=C(CCC(=O)c1cccs1)NCCc1ccc(F)cc1,0,3.8*,-3,3,2
COCC1CCN(C(=O)c2cc(COc3cc(C)c(Cl)c(C)c3)on2)C1 (centres undefined),0,1,9,6.3*,0
N#Cc1ccc(Cn2ccc3ccc(-c4ccc5ccn(Cc6ccc(C#N)cc6)c5c4)cc32)cc1,-1,-1,2,0,x
COC(=O)[C@]12C[C@H](CC(=O)NCCc3ccccc3OC)C(=O)N(Cc3cccc4ccccc34)C1=C[C@H](C(C)C)O[C@@H]2C1CC1,-2,0,-3,-1,x
C[C@H]1CCCN1c1ccc2c(c1)O[C@H]1CCN(C1)S2(=O)=O,-1,-2,0,-3,x
C[C@H]1[C@@H](N(C)C)CC[C@@]23CCCN2C(=O)CCC[C@@H]13,-1,x,-3,5,x
COc1ccc(C2CC(c3ccccc3C)n3nc(N)nc3N2)cc1 (centres undefined),-2,0,-1,1,5.1*
CCCCCCNC(=O)c1ncn[nH]1,-1,0,0,0,5.0*
Cc1cc(/C=C2\C(=O)NN(c3ccccc3)C2=O)c(C)n1-c1ccccc1O,-1,0,-4,-1,5.4*
CCOC(=O)N1CCC(N2C(=O)c3ccccc3C2Nc2ccc3c(C)cc(=O)oc3c2)CC1 (centres undefined),-1,1,-2,4,5.4*
O=C(Nc1ccccc1)Nc1cccn(Cc2c(F)cccc2Cl)c1=O,-2,2,11*,-1,-1
O=C(NCCc1cccs1)C1CC(c2ccccc2[N+](=O)[O-])=NO1 (centres undefined),0,2,5,5.8*,3
C#CCC1c2ccccc2CCN1CC=C (centres undefined),0,0,-1,1,x
CCOC(=O)c1[nH]c2ccccc2c1NC(=S)Nc1ccccc1,2.0*,1,6,6.0*,1
CCC(C)C(=O)Nc1nc2ccc(OC)cc2s1 (centres undefined),-1,2,6,2,x
CCOC(=O)c1ccc(N/C=C\C(=O)c2cccc(OC)c2)cc1,-1,1,0,4,-2
CC1(C(=O)OCc2cc(=O)n3cc(Br)ccc3n2)CC1(Cl)Cl (centres undefined),0,3,11*,2,0
COc1ccc(NC(=O)c2onc(C)c2Cl)cc1,0.9*,2,8,5,1
Cc1ccc(S(=O)(=O)N2[C@@H](Cc3ccccc3)CO[C@H]2CC(=O)c2cccs2)cc1,0,4.0*,0,-1,x
CN1Cc2nnn(Cc3ccccc3)c2-c2cc(F)ccc2S1(=O)=O,-1,1,-2,3,x
O=C(N/N=C/c1ccoc1)c1ccccc1O,0,3.7*,10,5,1
COc1cc(-c2nc3ccccc3c(=O)n2N)cc(OC)c1OC,5.7*,-1,3,-1,-2
